HP1b chromo inh = HTS for Inhibitors of HP1-beta Chromodomain Interactions with Methylated Histone Tails. AlphaScreen HP1-beta / biotin-H3K9me3 peptide binding. 390,000 tested, 0.56% active. Chromobox protein homolog 1 (Homo sapiens), P83916. AID 540317, 2011. Potency, µM (top dose mostly 114 µM), without a hit: at the top dose activity change, negative = inhibition, most hits filed as inhibitors; further: nearly all actives have a fitted effect of over 70% in size
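HP1-beta protein (50 nM final) preincubated 30 min at room temperature with biotinylated H3(1-18)K9me3 peptide (50 nM) in PBS pH 7.4, 0.01% Tween-20, then compound added for 30 min. AlphaScreen streptavidin donor/nickel chelate acceptor beads (10 ug/mL final), 30 min dark, luminescence read.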
GLS inhibitor = qHTS for Inhibitors of Glutaminase (GLS); 410,000 tested, 0.21% active; AID 624170, 2012; Glutaminase kidney isoform, mitochondrial (Homo sapiens), O94925; GLS enzymatic activity, qHTS titration; Potency, µM (highest dose often 45.5 µM), inactives show at the highest dose activity change, negative = inhibition, actives largely listed as inhibitors; further: on the % scale 0 is the no-effect control and ±100 the full control effect
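Enzyme dispensed in phosphate buffer (45 mM, pH 8.2, 0.02% Tween-20), compounds pinned in, then 1 mM L-glutamine solution and the glutamate oxidase–HRP–Amplex Red mix added; fluorescence read immediately and again after 30 min at room temperature.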
JMJD2A Tudor inh = qHTS Assay for Inhibitors of JMJD2A-Tudor Domain; Lysine-specific demethylase 4A (Homo sapiens), O75164; AlphaScreen JMJD2A-Tudor / H3K4me3 peptide binding; Potency, µM (titrated, usually from 114 µM), without a hit: at the top dose activity change, negative = inhibition, hits mostly inhibitors; 390,000 tested, 4.4% active; AID 504339, 2011; further: on the % scale 0 is the no-effect control and ±100 the full control effect; nearly all actives have a fitted effect of over 50% in size
BAZ2B inh = qHTS Assay for Inhibitors of BAZ2B. AID 504333, 2011. 360,000 tested, 4.4% active. Bromodomain adjacent to zinc finger domain protein 2B (Homo sapiens), Q9UIF8. AlphaScreen BAZ2B-H3K14Ac peptide displacement. Potency, µM (titrated, usually from 114 µM), without a hit: at the top dose activity change, negative = inhibition, usual class: inhibitors; further: on the % scale 0 is the no-effect control and ±100 the full control effect; nearly all actives have a fitted effect of over 60% in size
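BAZ2B 50 nM plus b-H3(5-23)K14Ac 50 nM, PBS pH 7.4/0.01% Tween-20, 30 min RT; compound added (max 110 uM), 30 min RT; streptavidin donor/Ni-chelate acceptor beads 10 ug/mL final, 20 min dark; AlphaScreen read.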
G9a block = qHTS Assay for Inhibitors of Histone Lysine Methyltransferase G9a; Histone-lysine N-methyltransferase EHMT2 (Homo sapiens), Q96KQ7; G9a H3K9 monomethylation, AlphaScreen, 2 h; Potency, µM (series often up to 102 µM), for the others: at the highest dose activity, negative = inhibition, actives largely listed as inhibitors; 350,000 tested, 8.8% active; AID 504332, 2011; further: on the % scale 0 is the no-effect control and ±100 the full control effect; nearly all actives have a fitted effect of over 75% in size
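G9a (20 nM) was preincubated 15 min with compound, then reacted 2 h at room temperature with 500 nM biotin-H3K9 peptide and 20 µM SAM. Monomethyl-H3K9 detected by AlphaScreen using anti-H3K9me1 antibody.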
Numbers without * were called inactive; ? = inconclusive; nt = not tested or not shown; [ ] = another dose, or the depositor's remark. The list is not random: actives were taken first. Their share in the collection is about 10%. The call rests on the fitted dose curve; in most records, active means well fitted curve in the direction sought with a large enough effect; inconclusive means small, poorly fitted or top-dose-only effect, or another doubt; inactive means no such curve, though single readings can be large; an effect the other way counts as inactive or inconclusive. Potency means the concentration at half of the fitted maximal effect.

SMILES	HP1b chromo inh	GLS inhibitor	JMJD2A Tudor inh	BAZ2B inh	G9a block
Cc1cccc(C)c1NC(=O)CN(c1ccccn1)S(=O)(=O)c1ccc(F)cc1	4%	5%	-12%	-9%	-3%
CC1(C)CC(=O)c2cc(N=C/C(C(=O)c3ccccc3)=C(\O)c3ccccc3)c(=O)oc2C1	36%	6%	?	-28%	25µM*
COc1ccc2[nH]c(=O)c(C(c3nnnn3CC3CCCO3)N3CCc4ccccc4C3)cc2c1 (stereo unspecified)	38%	-6%	-16%	-39%	?
O=C(O)C(=O)/C(=C\c1ccc([N+](=O)[O-])cc1)c1ccc2ccccc2n1	1%	4%	?	?	35µM*
C/C(=N\Nc1ccc(Cl)c(Cl)c1)c1ccc(-n2ccnc2)cc1	13%	11%	-31%	?	11µM*
Cn1cnc2c1c(=O)n(Cc1ccc(F)cc1Cl)c(=O)n2C	34%	8.9µM*	3%	5%	-4%[59 µM]
O=C(Nc1cccc(S(=O)(=O)NC2=NCCCCC2)c1)c1cc(-c2ccccc2)nc2ccccc12	20%	1%	3%	-3%	17%[59 µM]
O=C(O)c1cc2c(cc1NC(=O)c1ccccc1C(F)(F)F)OCCCO2	25%	-15%	-7%	-26%	1%
O=c1c(-c2cccs2)nc2cnc(N3CCNCC3)nc2n1Cc1cccs1	nt	nt	nt	nt	12%[0.501 µM]
Cc1[nH]c2ccccc2c1/C=N/Nc1nc(Nc2ccc(F)cc2)nc(N2CCOCC2)n1	-18%	-3%	10%[11.4 µM]	50µM*	?
CC(=O)c1c(C)[nH]c(C(=O)NCC2CCCCC2)c1C	13%	-5%	-18%	-13%	40µM*
O=C(COC(=O)c1ccc(S(=O)(=O)NCc2ccco2)cc1)NCc1ccc(F)cc1	33%	-3%	-17%	-2%	10%[12.7 µM]
CC(C)n1c(N2CCN(C(=O)NCc3ccccc3)CC2)nc2ccccc21	35%	-18%	4%	nt	-8%[59 µM]
COc1cc(C(=O)NCCCNC(=O)c2cc(OC)c(OC)c(OC)c2)cc(OC)c1OC	40%	-2%	-11%	nt	nt
CC(=O)c1sc2nc(-c3cccs3)ccc2c1N	-3%	13%	25µM*	2%	1.6µM*
C/C=C/C=C/C(=O)[C@@H]1[C@@H]([C@]2(C)OC(=O)C(C)=C2O)[C@H]2/C(=C(O)/C=C/C=C/C)C(=O)[C@]1(C)C(=O)C2(C)O (stereo partly specified)	-21%	10µM*	45µM*	79µM*	?
CCc1nnc(NS(=O)(=O)c2ccc(NC(=S)NC(=O)/C=C/c3ccccc3)cc2)s1	-29%	-22%	79µM*	?	?
CCSC1=C(C#N)C2(CCCC2)C(C#N)=C(N)N1	-14%	?	?	-3%	20µM*
Clc1ccc(C2CC(c3ccco3)n3ncnc3N2)cc1Cl (stereo unspecified)	11%	-7%	-15%	-31%	11µM*
CC1(C)CC(=O)C2=C(C1)OC1=C(C(=O)CC(C)(C)C1)C2c1ccc(O)cc1O	2%	40%	-25%	?	2.8µM*
CC(=O)Nc1ccc(NC(=O)C(C)OC(=O)c2cccc(S(=O)(=O)N3CCCCC3)c2)cc1 (stereo unspecified)	23%	6%	-8%	-11%	?
Cc1ccc(/C=C2\SC(=S)N(c3cccnc3)C2=O)o1	9%	4%	-18%	?	?
CCc1ccc(C(=O)NNC(=O)C2CC(=O)N(c3ccc4c(c3)OCCO4)C2)cc1 (stereo unspecified)	35%	6%	0%	-7%	12%[59 µM]
O=C1CC(N2CCCCCC2)C(=O)N1c1ccc(F)cc1 (stereo unspecified)	35%	-7%	-5%	-18%	11µM*
O=C(NCCCCc1ccccc1)c1cccc(NC(=O)C2CC2)c1	33%	-4%	56µM*	nt	nt
SMILES	HP1b chromo inh	GLS inhibitor	JMJD2A Tudor inh	BAZ2B inh	G9a block
Cc1ccc(OCCCOc2cccc3cccnc23)cc1C	57%	-10%	58%	5%	9%[12.7 µM]
Nc1nc(CSC(=S)N2CCN(c3ccccc3)CC2)nc(Nc2ccccc2)n1	-16%	16%	?	?	45µM*
O=C(NNC(=O)c1ccccc1F)c1ccc2[nH]c(=O)c(=O)[nH]c2c1	46%	7%	5%	-13%	21%
C/C(=N/NC(=O)Cc1cccn1C)c1ccccc1	9%	11%	-21%	-33%[57.1 µM]	-36%
Cc1onc(-c2ccccc2)c1C(=O)NC1C(=O)N2C(C(=O)O)C(C)(C)S[C@@H]12 (stereo partly specified)	nt	nt	nt	nt	4%[2.33 µM]
CC1Cc2cc(/C(O)=C3/C(=O)C(=O)N(CCCn4ccnc4)C3c3ccncc3)ccc2O1 (stereo unspecified)	33%	2%	-23%	?	nt
Cc1cccc2c(CC(=O)O)noc12	18%	2%	-10%	0%	?
Oc1c(Cl)cc(Cl)c2c1NCCC2	50µM*	11µM*	56µM*	?	?
Cc1cc(/C=N/n2cnnc2)c(C)n1-c1cccc(Cl)c1	-5%	-7%	-30%	?	6%[12.7 µM]
CCc1ccccc1NC(=O)c1ccc(NS(C)(=O)=O)cc1	17%	8%	-6%	-17%	-31%
O=C(O)c1cc(-c2ccco2)nn1-c1ccc(Cl)cc1	?	141%	50µM*	50µM*	10µM*
COc1ccc(CNC(=O)CCCc2nnc3n(C(C)C)c(=O)c4sccc4n23)cc1	29%	-9%	-16%	-24%	-9%[59 µM]
COc1ccc(CCNc2nc(C)c(C(C)=O)s2)cc1OC	?	-8%	?	?	4µM*
CCN(c1ccc(NC(=O)c2ccc(Cl)nc2)cc1)C(C)C	29%	0%	-15%	?	22µM*
Cc1c(Br)c([N+](=O)[O-])nn1CCCC(=O)N1CCN(c2ccccc2)CC1	-1%	6%	-22%	-12%	-3%[59 µM]
O=c1c(C(c2ccc(O)cc2)c2c(O)nc3n(c2=O)CCCS3)c(O)nc2n1CCCS2	20%	22%	?	-39%	?
S=c1[nH]nc(-c2cc(-c3ccccc3)n[nH]2)n1/N=C/c1cccs1	10%	?	?	-27%	1.6µM*
CCOc1ccc2nc(NC(=O)Cn3cnc4c3c(=O)n(C)c(=O)n4C)sc2c1	17%	-2%	-28%	-7%	79µM*
CC1Cn2c(nnc2C23CC4CC(CC(C4)C2)C3)S1 (stereo unspecified)	31%	0%	1%	-6%	0%[12.7 µM]
O=C(O)c1ccccc1-c1ccccc1C(=O)NNc1ccccc1	60%	32%	-15%	-5%	8.9µM*
CC[C@]1(C(=O)OC)[C@H]2C(=O)N(C)C(=O)[C@H]2[C@H]2CN=C(SCc3ccc(OC)cc3)N21	14%	1%	89µM*	nt	nt
